Assay outcomes deposited in PubChem by several laboratories.
Hits are enriched below; roughly 3.8% of the tested compounds scored in any of these assays.
tim10-1 inh: growth inhibitors of tim10-1 mutant yeast | S. cerevisiae tim10-1 ts strain growth, BacTiter-Glo, 24 h | inhibition, % at 20 µM | 330,000 tested, 2.2% active | AID 463190;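 active = inhibition of at least 40%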;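 also: mutant grown at 25 °C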
Yeast superoxide: caloric restriction mimetics inhibiting age-related superoxide in yeast; superoxide response (% of plate mean), % at 10 µM; S. cerevisiae aged cells, superoxide DHE fluorescence; stronger effect = lower value; AID 2690; 330,000 tested, 0.18% active;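 active = superoxide response under a set limit, about three screen SD below normal, cut at about 65% in these data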;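 also: yeast aged for seven days with compound at 30 °C before DHE staining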
TIM10 inh: inhibits growth of TIM10 yeast strain; 330,000 tested, 1.4% active; inhibition, % at 10 µM; S. cerevisiae TIM10 strain growth, BacTiter-Glo luminescence, 24 h;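 active = inhibition of 40% or more at the single tested concentration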;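 also: wild-type TIM10 isogenic control strain grown at permissive 25 °C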
tim23-1 inh: growth inhibitors of tim23-1 mutant yeast | S. cerevisiae tim23-1 growth, BacTiter-Glo luminescence, 24 h | inhibition, % at 20 µM | 330,000 tested, 1.3% active | AID 463212;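 active = growth inhibition of the mutant yeast at or above 50%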;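 also: temperature-sensitive mutant grown at 25 °C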
NLRP3 yeast inh: blocks the NALP3 inflammasome reconstituted in yeast. Yeast reconstituted NLRP3/ASC/caspase-1, beta-gal luminescence, 24 h. inhibition, % at 10 µM. 330,000 tested, 0.39% active. AID 2825;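 active = inhibition of 50% or more; inactive = inhibition below 50%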
TIM10 conf: confirmation of TIM10 yeast growth inhibitors. shares compounds with TIM10 inh. S. cerevisiae tim10 strain growth, BacTiter-Glo luminescence, 24 h. inhibition, % at 10 µM. 4,600 tested, 63% active. AID 463215;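 active = inhibition of yeast growth at or above a set limit in either of two replicates at 10 µM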; also: this counterscreen used the strain with wild-type TIM10
tim23-1 conf: tim23-1 yeast growth inhibition, confirmed. shares compounds with tim23-1 inh. S. cerevisiae tim23-1 growth, BacTiter-Glo luminescence, 24 h. inhibition, % at 20 µM. 4,400 tested, 83% active;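 active = inhibition above about 39% in either of two replicate wells at 20 µM, limit read from the data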;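 also: temperature-sensitive tim23-1 mutant grown at 25 °C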
Numbers stand for hits; – = inactive; · = no result shown.

SMILES	tim10-1 inh	Yeast superoxide	TIM10 inh	tim23-1 inh	NLRP3 yeast inh	TIM10 conf	tim23-1 conf
CSc1ccccc1OCc1cc(C(=O)NCCN2CCCc3ccccc32)no1	–	–	–	–	–	·	·
CC(OC(=O)/C=C/c1ccc2ccccc2n1)C(=O)N(C)c1ccccc1 (stereo unspecified)	–	–	43	52	–	42	53
COc1ccc(NC(=O)c2ccc([N+](=O)[O-])s2)c([N+](=O)[O-])c1	–	–	–	–	–	·	·
O=C1C2=C(Nc3ccccc3SC2c2ccco2)c2ccccc21 (stereo unspecified)	–	–	46	55	–	43	82
N/C(Cc1ccc(Cl)cc1)=N\OC(=O)Cc1ccc([N+](=O)[O-])cc1	–	–	77	55	–	–	72
O=C(CSc1nncn1-c1ccccc1F)NC1CCCCC1	–	–	–	–	–	·	·
O=C1NCCOC(=O)[C@H](Cc2ccc(F)cc2)C/C=C\C[C@@H]1CC(=O)N(CCO)Cc1ccccc1	–	–	–	–	–	·	·
CCc1cc2c(=O)nc3n(c2s1)Cc1ccccc1/C3=C(/O)c1cccc([N+](=O)[O-])c1	–	–	–	–	–	·	·
Cc1nc(N/C(N)=N/S(=O)(=O)c2ccc([N+](=O)[O-])cc2)nc2ccccc12	–	–	–	–	–	·	·
Cc1cccc(-c2nc(Nc3cccc(O)c3)c3ccccc3n2)c1	–	–	53	78	–	50	–
C=CCN(CC=C)C(=O)CN1C(=O)NC(c2ccccc2)(c2ccccc2)C1=O	–	–	–	–	–	·	·
Fc1ccc(CSc2nnc(-c3cccnc3)n2Cc2ccco2)cc1	–	–	–	–	–	·	·
Cc1nc(-c2cccnc2)sc1C(=O)Nc1ccc(C(F)(F)F)cc1	–	–	–	–	–	·	·
N/C(Cc1cccc2ccccc12)=N\OC(=O)c1cccs1	–	–	61	63	–	78	72
CCOC(=O)c1sc(NC(=O)c2sccc2C)cc1C	–	–	74	50	–	62	71
COC(=O)c1c(NC(=O)Cc2ccccc2)sc2c1CC(C)(C)NC2(C)C	–	–	–	–	–	·	·
CC(C)CC(=O)NC(=S)Nc1ccccc1F	–	–	–	–	–	·	·
O=c1c(Cl)c(NCc2ccccc2Cl)cnn1C12CC3CC(CC(C3)C1)C2	–	–	41	52	–	–	55
O=C(c1ccco1)N1CCN(c2nnc(-c3ccccc3)c3ccccc23)CC1	–	–	–	51	–	–	–
CCCOc1ccc(C(=O)CCNC(Cc2c[nH]c3ccccc23)C(=O)O)cc1 (stereo unspecified)	–	–	49	74	–	37	–
CC1CCCN(Cc2c(O)ccc3c(=O)c(-c4nc5ccccc5s4)c(N)oc23)C1 (stereo unspecified)	–	–	52	56	–	51	58
CCC(CC)c1nnc(NC(=O)c2cccnc2SC)s1	–	–	–	–	–	·	·
CCOC(=O)c1sc2ccccc2c1OC(=O)c1ccccc1OC	–	–	49	54	–	44	50
COc1ccc(CC(=O)O/N=C(\N)c2ccccn2)cc1OC	–	–	–	–	–	·	·
Cc1cc(C)c(Cc2c(C)nc3c(C(=O)NCc4ccco4)cnn3c2C)c(C)c1	–	–	–	–	–	·	·
SMILES	tim10-1 inh	Yeast superoxide	TIM10 inh	tim23-1 inh	NLRP3 yeast inh	TIM10 conf	tim23-1 conf
CCOC(=O)N1CCC2(CC1)C(C#N)=C(N)Oc1c2c(C)nn1-c1cccc(Cl)c1	–	–	44	58	–	–	58
O=C(COc1cccc(NC(=O)c2ccco2)c1)c1ccccc1	–	–	48	54	–	–	66
O=C1C(Cc2ccccc2)Nc2ncnc(N3CCN(c4ccccc4)CC3)c2N1Cc1ccc(Br)cc1 (stereo unspecified)	–	–	–	–	–	·	·
CC1=C(C)/C(=N/OC(=O)c2cccc([N+](=O)[O-])c2)C=CC1=O	–	–	41	62	–	–	86
O=C1CCCCCN1Sc1ccccc1	–	–	51	58	–	35	–
O=C(CCc1c[nH]c2ccccc12)OCC(=O)N1CCN(S(=O)(=O)c2ccccc2)CC1	–	–	–	–	–	·	·
COc1ccc(C(=O)NC(=S)N(C)C2CCCCC2)cc1Br	–	–	42	55	–	–	49
COc1ccc2c(C(=O)CCl)c[nH]c2c1	–	–	43	53	–	–	51
Cc1nnc(NC(=O)c2sc3ccccc3c2Cl)s1	–	–	–	–	–	·	·
COc1cc(/C=C2\C(C)=C(C#N)c3nc(N)c(C#N)c(C)c32)ccc1OCC(=O)O	–	–	44	61	–	31	48
COc1ccc2oc(C(=O)NNC(=O)c3ccc(F)cc3)c(C)c2c1	–	–	–	–	–	·	·
CC1(c2nnc(-c3ccncc3)o2)CC(c2ccc([N+](=O)[O-])cc2)=NO1 (stereo unspecified)	–	·	–	–	–	·	·
COc1ccc(C2=Nc3ccccc3OC2)cc1	–	–	–	–	–	·	·
O=C1NC2(CCCCC2)C(=O)N1Cc1ccc([N+](=O)[O-])cc1	–	–	–	–	–	·	·
COc1ccc2cc(CN(Cc3ccco3)Cc3nnnn3C3CCCCC3)c(=O)[nH]c2c1	–	–	41	59	–	–	60
COc1ccc(C(=O)O/N=C(\N)Cc2ccc(Cl)cc2)cc1OC	–	–	79	68	–	86	49
O=C(Cc1ccc(F)cc1)NCCc1cnc[nH]1	–	–	–	–	–	·	·
COc1ccc(Cl)cc1C(=O)O/N=C(\N)c1ccc(Cl)cc1	–	–	79	89	–	83	44
O=C(N/N=C/c1c(O)ccc2ccccc12)c1cccc(C(F)(F)F)c1	–	–	43	56	–	–	44
CCCCN=Cc1sc2ccc(OCC)cc2c1O	–	–	43	58	–	27	54
CC(=O)c1c(C)[nH]c(C(=O)OCC(=O)NCc2ccc3c(c2)OCO3)c1C	–	–	–	–	–	·	·
CO/C(N)=C(\C#N)N=Cc1ccccc1Cl	–	–	47	52	–	–	64
O=C(Nc1ccc(N2CCOCC2)nc1)c1cccs1	–	–	55	50	–	43	68
COc1ccc(-n2c(NN)nc3sc4c(c3c2=O)CCCC4)cc1	–	–	49	70	–	–	62
COc1ccccc1N1CC(C)(C)C(=O)N(C(=O)c2ccc(Cl)cc2)C1=S	–	–	45	51	–	54	52
CC(=O)NC(=S)Nc1cccc2ccc(C)nc12	–	–	–	–	–	·	·
COc1cc2c(cc1OC)C(c1cccs1)NCC2 (stereo unspecified)	–	–	–	–	–	·	·
CCCN1CCC2(CC1)C(C#N)=C(N)Oc1c2sc2nc(C)cc(C)c12	–	–	–	–	–	·	·
O=C(NC(=S)NNC(=O)c1ccccc1O)c1ccccc1	–	–	49	62	–	42	–
CC1=C(C(=O)Nc2ccccc2)C(c2ccc(C)cc2)N=C(Nc2nc3ccccc3o2)N1 (stereo unspecified)	–	–	–	–	–	·	·
